According to PMC11006913:

Experiments:
Experiment in all cases: PBM; 200 nM protein, PBS
Conditions in all cases: dsDNA, one strand shown
HOXB9 [1] = molecular target: HOXB9 (Homo sapiens, UniProt P17482 171-250, T197M)
HOXC9 [2] = molecular target: HOXC9 (Homo sapiens, UniProt P31274 178-260, K195R)
HOXC10 [3] = molecular target: HOXC10 (Homo sapiens, UniProt Q9NYD6 254-340)
HOXB9 [4] = molecular target: HOXB9 (Homo sapiens, UniProt P17482 171-250)
HOXC9 [5] = molecular target: HOXC9 (Homo sapiens, UniProt P31274 178-260)
HOXD13 [6] = molecular target: HOXD13 (Homo sapiens, UniProt P35453 263-343, T313R)
HOXC9 [7] = molecular target: HOXC9 (Homo sapiens, UniProt P31274 178-260, R193K)
HOXD13 [8] = molecular target: HOXD13 (Homo sapiens, UniProt P35453 263-343)
HOXC10 [9] = molecular target: HOXC10 (Homo sapiens, UniProt Q9NYD6 254-340, K271E)
HOXD13 [10] = molecular target: HOXD13 (Homo sapiens, UniProt P35453 263-343, T313A)
HOXB9 [11] = molecular target: HOXB9 (Homo sapiens, UniProt P17482 171-250, R186Q)
HOXC9 [12] = molecular target: HOXC9 (Homo sapiens, UniProt P31274 178-260, R222W)
MSX2 [13] = molecular target: MSX2 (Homo sapiens, UniProt P35548 130-214, R199I)
MSX2 [14] = molecular target: MSX2 (Homo sapiens, UniProt P35548 130-214)
PROP1 [15] = molecular target: PROP1 (Homo sapiens, UniProt O75360 56-141)
PROP1 [16] = molecular target: PROP1 (Homo sapiens, UniProt O75360 56-141, R99H)
PROP1 [17] = molecular target: PROP1 (Homo sapiens, UniProt O75360 56-141, F88S)
MSX2 [18] = molecular target: MSX2 (Homo sapiens, UniProt P35548 130-214, F161Y)
ALX4 [19] = molecular target: ALX4 (Homo sapiens, UniProt Q9H161 200-286)
ALX4 [20] = molecular target: ALX4 (Homo sapiens, UniProt Q9H161 200-286, Q225E)
Chain of ALX4 (Homo sapiens, UniProt Q9H161 200-286, Q225E) (Q9H161 200-286 Q225E): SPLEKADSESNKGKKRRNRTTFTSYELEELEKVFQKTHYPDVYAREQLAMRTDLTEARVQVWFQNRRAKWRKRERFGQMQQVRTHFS

Chain of HOXC10 (Homo sapiens, UniProt Q9NYD6 254-340) (Q9NYD6 254-340): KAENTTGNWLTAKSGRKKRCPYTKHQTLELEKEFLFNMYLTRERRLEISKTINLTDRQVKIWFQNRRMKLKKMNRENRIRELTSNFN
Chain of HOXC9 (Homo sapiens, UniProt P31274 178-260, R222W) (P31274 178-260 R222W): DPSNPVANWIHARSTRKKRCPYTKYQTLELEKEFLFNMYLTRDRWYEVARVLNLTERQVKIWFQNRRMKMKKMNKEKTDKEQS
Chain of HOXB9 (Homo sapiens, UniProt P17482 171-250) (P17482 171-250): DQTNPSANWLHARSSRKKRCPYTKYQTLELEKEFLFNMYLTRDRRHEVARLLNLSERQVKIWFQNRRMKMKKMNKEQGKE
Chain of HOXC9 (Homo sapiens, UniProt P31274 178-260, K195R) (P31274 178-260 K195R): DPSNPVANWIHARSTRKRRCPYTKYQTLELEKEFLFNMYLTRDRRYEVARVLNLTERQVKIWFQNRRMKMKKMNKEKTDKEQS
Chain of HOXD13 (Homo sapiens, UniProt P35453 263-343) (P35453 263-343): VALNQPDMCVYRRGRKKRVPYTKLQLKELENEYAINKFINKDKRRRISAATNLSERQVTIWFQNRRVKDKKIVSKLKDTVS
Chain of HOXC9 (Homo sapiens, UniProt P31274 178-260) (P31274 178-260): as the sequence (P31274 178-260 R222W) above, with W45R counted along it
Chain of HOXD13 (Homo sapiens, UniProt P35453 263-343, T313A) (P35453 263-343 T313A): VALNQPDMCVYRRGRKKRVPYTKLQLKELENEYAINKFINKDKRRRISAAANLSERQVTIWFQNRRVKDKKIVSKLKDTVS
Chain of HOXC9 (Homo sapiens, UniProt P31274 178-260, R193K) (P31274 178-260 R193K): as the sequence (P31274 178-260 R222W) above, with R16K, W45R counted along it
Chain of HOXB9 (Homo sapiens, UniProt P17482 171-250, R186Q) (P17482 171-250 R186Q): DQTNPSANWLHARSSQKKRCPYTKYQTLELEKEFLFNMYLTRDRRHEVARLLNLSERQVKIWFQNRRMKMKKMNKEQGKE
Chain of HOXB9 (Homo sapiens, UniProt P17482 171-250, T197M) (P17482 171-250 T197M): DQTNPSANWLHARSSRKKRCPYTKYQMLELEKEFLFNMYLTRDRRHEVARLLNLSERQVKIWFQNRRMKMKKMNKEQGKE
Chain of HOXD13 (Homo sapiens, UniProt P35453 263-343, T313R) (P35453 263-343 T313R): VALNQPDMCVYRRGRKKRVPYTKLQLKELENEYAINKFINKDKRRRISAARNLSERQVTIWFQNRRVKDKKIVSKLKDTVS
Chain of HOXC10 (Homo sapiens, UniProt Q9NYD6 254-340, K271E) (Q9NYD6 254-340 K271E): as the sequence (Q9NYD6 254-340) above, with K18E counted along it
Chain of PROP1 (Homo sapiens, UniProt O75360 56-141, F88S) (O75360 56-141 F88S): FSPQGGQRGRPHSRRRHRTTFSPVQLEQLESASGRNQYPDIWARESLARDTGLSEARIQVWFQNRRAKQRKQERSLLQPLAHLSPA
Chain of ALX4 (Homo sapiens, UniProt Q9H161 200-286) (Q9H161 200-286): as the sequence (Q9H161 200-286 Q225E) above, with E26Q counted along it
Chain of PROP1 (Homo sapiens, UniProt O75360 56-141) (O75360 56-141): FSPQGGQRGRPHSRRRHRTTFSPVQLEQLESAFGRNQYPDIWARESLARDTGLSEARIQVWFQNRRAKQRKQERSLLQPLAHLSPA
Chain of MSX2 (Homo sapiens, UniProt P35548 130-214) (P35548 130-214): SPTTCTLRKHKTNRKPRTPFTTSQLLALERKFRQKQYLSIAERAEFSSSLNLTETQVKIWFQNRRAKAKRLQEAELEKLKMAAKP
Chain of MSX2 (Homo sapiens, UniProt P35548 130-214, R199I) (P35548 130-214 R199I): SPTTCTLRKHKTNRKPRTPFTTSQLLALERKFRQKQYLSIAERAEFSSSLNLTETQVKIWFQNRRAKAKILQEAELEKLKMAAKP
Chain of PROP1 (Homo sapiens, UniProt O75360 56-141, R99H) (O75360 56-141 R99H): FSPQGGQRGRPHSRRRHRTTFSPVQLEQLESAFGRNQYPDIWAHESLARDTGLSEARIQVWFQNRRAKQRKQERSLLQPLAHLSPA
Chain of MSX2 (Homo sapiens, UniProt P35548 130-214, F161Y) (P35548 130-214 F161Y): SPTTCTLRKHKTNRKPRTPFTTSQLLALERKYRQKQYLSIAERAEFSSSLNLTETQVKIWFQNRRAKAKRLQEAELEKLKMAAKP

| Sequence | binding signal (HOXB9 [1]) | binding signal (HOXC9 [2]) | binding signal (HOXC10 [3]) | binding signal (HOXB9 [4]) | binding signal (HOXC9 [5]) | binding signal (HOXD13 [6]) | binding signal (HOXC9 [7]) | binding signal (HOXD13 [8]) | binding signal (HOXC10 [9]) | binding signal (HOXD13 [10]) | binding signal (HOXB9 [11]) | binding signal (HOXC9 [12]) | binding signal (MSX2 [13]) | binding signal (MSX2 [14]) | binding signal (PROP1 [15]) | binding signal (PROP1 [16]) | binding signal (PROP1 [17]) | binding signal (MSX2 [18]) | binding signal (ALX4 [19]) | binding signal (ALX4 [20]) |
| --- | --- | --- | --- | --- | --- | --- | --- | --- | --- | --- | --- | --- | --- | --- | --- | --- | --- | --- | --- | --- |
| TCATAAAA | 9.93 upbm affinity estimate (log intensity, higher = more binding, comparable within an allelic series) | 13 upbm affinity estimate (log intensity, higher = more binding, comparable within an allelic series) | 12.8 upbm affinity estimate (log intensity, higher = more binding, comparable within an allelic series) | 12.4 upbm affinity estimate (log intensity, higher = more binding, comparable within an allelic series) | 13.1 upbm affinity estimate (log intensity, higher = more binding, comparable within an allelic series) | 11 upbm affinity estimate (log intensity, higher = more binding, comparable within an allelic series) | 12.9 upbm affinity estimate (log intensity, higher = more binding, comparable within an allelic series) | 12.2 upbm affinity estimate (log intensity, higher = more binding, comparable within an allelic series) | 12.3 upbm affinity estimate (log intensity, higher = more binding, comparable within an allelic series) | 11.9 upbm affinity estimate (log intensity, higher = more binding, comparable within an allelic series) | 12.1 upbm affinity estimate (log intensity, higher = more binding, comparable within an allelic series) | 11.3 upbm affinity estimate (log intensity, higher = more binding, comparable within an allelic series) | – | – | – | – | – | – | – | – |
| CCGCCTGC | 8.29 upbm affinity estimate (log intensity, higher = more binding, comparable within an allelic series) | 9.62 upbm affinity estimate (log intensity, higher = more binding, comparable within an allelic series) | – | 8.24 upbm affinity estimate (log intensity, higher = more binding, comparable within an allelic series) | 9.64 upbm affinity estimate (log intensity, higher = more binding, comparable within an allelic series) | – | 9.49 upbm affinity estimate (log intensity, higher = more binding, comparable within an allelic series) | – | – | – | 8.24 upbm affinity estimate (log intensity, higher = more binding, comparable within an allelic series) | 9.72 upbm affinity estimate (log intensity, higher = more binding, comparable within an allelic series) | 9.41 upbm affinity estimate (log intensity, higher = more binding, comparable within an allelic series) | 9.55 upbm affinity estimate (log intensity, higher = more binding, comparable within an allelic series) | 6.72 upbm affinity estimate (log intensity, higher = more binding, comparable within an allelic series) | 6.65 upbm affinity estimate (log intensity, higher = more binding, comparable within an allelic series) | 6.62 upbm affinity estimate (log intensity, higher = more binding, comparable within an allelic series) | 9.55 upbm affinity estimate (log intensity, higher = more binding, comparable within an allelic series) | – | – |
| CCCTCACC | 8.63 upbm affinity estimate (log intensity, higher = more binding, comparable within an allelic series) | 9.5 upbm affinity estimate (log intensity, higher = more binding, comparable within an allelic series) | 9.97 upbm affinity estimate (log intensity, higher = more binding, comparable within an allelic series) | 8.28 upbm affinity estimate (log intensity, higher = more binding, comparable within an allelic series) | 9.44 upbm affinity estimate (log intensity, higher = more binding, comparable within an allelic series) | – | 9.56 upbm affinity estimate (log intensity, higher = more binding, comparable within an allelic series) | – | 9.96 upbm affinity estimate (log intensity, higher = more binding, comparable within an allelic series) | – | 8.43 upbm affinity estimate (log intensity, higher = more binding, comparable within an allelic series) | 9.7 upbm affinity estimate (log intensity, higher = more binding, comparable within an allelic series) | – | – | – | – | – | – | – | – |
| GTCGTTAA | 10 upbm affinity estimate (log intensity, higher = more binding, comparable within an allelic series) | 12.6 upbm affinity estimate (log intensity, higher = more binding, comparable within an allelic series) | 12.5 upbm affinity estimate (log intensity, higher = more binding, comparable within an allelic series) | 11.8 upbm affinity estimate (log intensity, higher = more binding, comparable within an allelic series) | 12.8 upbm affinity estimate (log intensity, higher = more binding, comparable within an allelic series) | – | 12.6 upbm affinity estimate (log intensity, higher = more binding, comparable within an allelic series) | – | 12.4 upbm affinity estimate (log intensity, higher = more binding, comparable within an allelic series) | – | 11.3 upbm affinity estimate (log intensity, higher = more binding, comparable within an allelic series) | 10.6 upbm affinity estimate (log intensity, higher = more binding, comparable within an allelic series) | – | – | – | – | – | – | – | – |
| CCTTGCAG | 8.52 upbm affinity estimate (log intensity, higher = more binding, comparable within an allelic series) | 9.62 upbm affinity estimate (log intensity, higher = more binding, comparable within an allelic series) | – | 8.41 upbm affinity estimate (log intensity, higher = more binding, comparable within an allelic series) | 9.66 upbm affinity estimate (log intensity, higher = more binding, comparable within an allelic series) | – | 9.67 upbm affinity estimate (log intensity, higher = more binding, comparable within an allelic series) | – | – | – | 8.42 upbm affinity estimate (log intensity, higher = more binding, comparable within an allelic series) | 9.74 upbm affinity estimate (log intensity, higher = more binding, comparable within an allelic series) | – | – | – | – | – | – | 7.87 upbm affinity estimate (log intensity, higher = more binding, comparable within an allelic series) | 8.04 upbm affinity estimate (log intensity, higher = more binding, comparable within an allelic series) |
| ATCGTAAA | 9.78 upbm affinity estimate (log intensity, higher = more binding, comparable within an allelic series) | 12.6 upbm affinity estimate (log intensity, higher = more binding, comparable within an allelic series) | 12.7 upbm affinity estimate (log intensity, higher = more binding, comparable within an allelic series) | 11.9 upbm affinity estimate (log intensity, higher = more binding, comparable within an allelic series) | 12.9 upbm affinity estimate (log intensity, higher = more binding, comparable within an allelic series) | 10.9 upbm affinity estimate (log intensity, higher = more binding, comparable within an allelic series) | 12.6 upbm affinity estimate (log intensity, higher = more binding, comparable within an allelic series) | 12.1 upbm affinity estimate (log intensity, higher = more binding, comparable within an allelic series) | 12.1 upbm affinity estimate (log intensity, higher = more binding, comparable within an allelic series) | 11.8 upbm affinity estimate (log intensity, higher = more binding, comparable within an allelic series) | 11.4 upbm affinity estimate (log intensity, higher = more binding, comparable within an allelic series) | 10.8 upbm affinity estimate (log intensity, higher = more binding, comparable within an allelic series) | – | – | – | – | – | – | – | – |
| GTCATAAA | 9.98 upbm affinity estimate (log intensity, higher = more binding, comparable within an allelic series) | 13.1 upbm affinity estimate (log intensity, higher = more binding, comparable within an allelic series) | 12.9 upbm affinity estimate (log intensity, higher = more binding, comparable within an allelic series) | 12.5 upbm affinity estimate (log intensity, higher = more binding, comparable within an allelic series) | 13.1 upbm affinity estimate (log intensity, higher = more binding, comparable within an allelic series) | 10.9 upbm affinity estimate (log intensity, higher = more binding, comparable within an allelic series) | 13.1 upbm affinity estimate (log intensity, higher = more binding, comparable within an allelic series) | 12.1 upbm affinity estimate (log intensity, higher = more binding, comparable within an allelic series) | 12.4 upbm affinity estimate (log intensity, higher = more binding, comparable within an allelic series) | 11.8 upbm affinity estimate (log intensity, higher = more binding, comparable within an allelic series) | 12.2 upbm affinity estimate (log intensity, higher = more binding, comparable within an allelic series) | 11.2 upbm affinity estimate (log intensity, higher = more binding, comparable within an allelic series) | – | – | – | – | – | – | – | – |
